From PubChem BioAssay (EPA / NIEHS)
Inconclusive results are not listed. Some structures have more than one record in an assay (separate samples or runs), and their calls can disagree. Activity calls are given as the source filed them. The calls were made as follows, unless noted: active = hit-call score of the fitted dose curve at least 0.9, where 1 is the maximum; inconclusive = response in the unintended direction; inactive = score below 0.9.

Columns and labels:
[1] = target: Retinoic acid receptor RXR-alpha (Homo sapiens) (UniProt P19793); assay: ATG_RXRa_TRANS: Attagene TRANS-FACTORIAL HepG2 Assay for human Retinoid X Receptor alpha (RXRa) (AID 2283012)
How it was run: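 Read-out: fluorescent reporter-transcript fragments quantified by capillary electrophoresis after RT-PCR. Transiently transfected HepG2 cells carrying GAL4-UAS reporters and NR-GAL4 chimeras were exposed to chemical for 24 h; activity scored as increase over DMSO.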

[2] = target: human Retinoid X Receptor beta (RXRb), RXRB (gene 6257) (UniProt P28702); assay: ATG_RXRb_TRANS: Attagene TRANS-FACTORIAL HepG2 Assay for human Retinoid X Receptor beta (RXRb) (AID 2283013)
How it was run: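 Read-out: reporter mRNA induction via RT-PCR plus capillary electrophoresis fluorescence, analysed as signal increase relative to DMSO. Cells were human HepG2, transiently transfected with GAL4-UAS reporter constructs and chimeric receptor-Gal4 fusions, dosed for 24 h.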

[3] = target: human Thyroid Receptor alpha (THRa1), THRA (gene 7067) (UniProt P10827); assay: ATG_THRa1_TRANS: Attagene TRANS-FACTORIAL HepG2 Assay for human Thyroid Receptor alpha (THRa1) (AID 2283014)
How it was run: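 HepG2 cells transiently transfected with multiplexed GAL4-UAS reporter units for exogenous chimeric THRa1-Gal4; reporter mRNA measured 24 h after dosing by RT-PCR, 6-FAM labelling, HpaI digestion and capillary electrophoresis. Gain-of-signal fitted versus DMSO baseline.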

[4] = read-out: E-selectin (Homo sapiens) (UniProt P16581); assay: BSK_3C_Eselectin: BioMAP Diversity Plus: 3C Assay for Eselectin Biomarker Activity (AID 2283015; active = hit-call score of the fitted dose curve at least 0.9, where 1 is the maximum; inactive = score below 0.9;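 as to outcome: cell surface E-selectin protein quantified by ELISA 24 h after dosing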); conditions: primary human endothelial cells (HUVEC); actives raise or lower the signal
How it was run: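 Primary human umbilical vein endothelial cells (3C system) were dosed with chemical and cell-surface E-selectin measured by ELISA 24 h later. Bidirectional curve fitting used DMSO as negative control and baseline.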

[5] = read-out: Interleukin-1 alpha (IL1a), IL1A (gene 3552); assay: BSK_BE3C_IL1a: BioMAP Diversity Plus: BE3C Assay for Interleukin-1 alpha (IL1a) Biomarker Activity (AID 2283016; active = hit-call score of the fitted dose curve at least 0.9, where 1 is the maximum; inactive = score below 0.9); conditions: primary human bronchial epithelial cells; actives raise or lower the signal
How it was run: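 ELISA read-out of IL-1a from human lung bronchial epithelial primary cells, 24 h post-dose. Gain or loss of signal fitted relative to DMSO negative control.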

[6] = read-out: Monocyte Chemoattractant Protein-1 (MCP1), CCL2 (gene 6347); assay: BSK_3C_MCP1: BioMAP Diversity Plus: 3C Assay for Monocyte Chemoattractant Protein-1 (MCP1) Biomarker Activity (AID 2283017; active = hit-call score of the fitted dose curve at least 0.9, where 1 is the maximum; inactive = score below 0.9); conditions: primary human endothelial cells (HUVEC); actives raise or lower the signal
How it was run: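 Primary human umbilical vein endothelial cells (3C system) were exposed to test chemical for 24 h, after which MCP-1 was quantified by ELISA. Activity was fitted bidirectionally against DMSO as negative control and baseline.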

[7] = read-out: Human Leukocyte Antigen - DR isotype (HLADR), HLA-DRA (gene 3122); assay: BSK_3C_HLADR: BioMAP Diversity Plus: 3C Assay for Human Leukocyte Antigen - DR isotype (HLADR) Biomarker Activity (AID 2283019; active = hit-call score of the fitted dose curve at least 0.9, where 1 is the maximum; inactive = score below 0.9;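 as to outcome: ELISA of cell-surface HLA-DR on HUVEC 24 h after dosing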); conditions: primary human endothelial cells (HUVEC); actives raise or lower the signal
How it was run: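 Primary human umbilical vein endothelial cells (3C system) were dosed with compound and cell-surface HLA-DR was quantified by ELISA at 24 h. Activity was fitted bidirectionally against DMSO as negative control and baseline.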

[8] = read-out: Interleukin-8 (IL8), CXCL8 (gene 3576); assay: BSK_3C_IL8: BioMAP Diversity Plus: 3C Assay for Interleukin-8 (IL8) Biomarker Activity (AID 2283020; active = hit-call score of the fitted dose curve at least 0.9, where 1 is the maximum; inactive = score below 0.9); conditions: primary human endothelial cells (HUVEC); actives raise or lower the signal
How it was run: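 HUVEC, 3C stimulation; 24 h compound exposure; IL-8 read by ELISA; gain or loss of signal fitted relative to DMSO control.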

[9] = read-out: Monocyte Chemoattractant Protein-1 (MCP1), CCL2 (gene 6347); assay: BSK_4H_MCP1: BioMAP Diversity Plus: 4H Assay for Monocyte Chemoattractant Protein-1 (MCP1) Biomarker Activity (AID 2283018; active = hit-call score of the fitted dose curve at least 0.9, where 1 is the maximum; inactive = score below 0.9); conditions: primary human endothelial cells (HUVEC); actives raise or lower the signal
How it was run: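 HUVEC primary cells, 24 h post-dose, MCP-1 by ELISA. Gain or loss of signal fitted bidirectionally vs DMSO baseline. Cytotoxicity: SRB stain (0.1% after 10% TCA fixation), read 560 nm, parallel cultures.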

human Thyroid Receptor alpha (THRa1), THRA (gene 7067), sequence (P10827 whole entry, looked up, the tested form may be a part): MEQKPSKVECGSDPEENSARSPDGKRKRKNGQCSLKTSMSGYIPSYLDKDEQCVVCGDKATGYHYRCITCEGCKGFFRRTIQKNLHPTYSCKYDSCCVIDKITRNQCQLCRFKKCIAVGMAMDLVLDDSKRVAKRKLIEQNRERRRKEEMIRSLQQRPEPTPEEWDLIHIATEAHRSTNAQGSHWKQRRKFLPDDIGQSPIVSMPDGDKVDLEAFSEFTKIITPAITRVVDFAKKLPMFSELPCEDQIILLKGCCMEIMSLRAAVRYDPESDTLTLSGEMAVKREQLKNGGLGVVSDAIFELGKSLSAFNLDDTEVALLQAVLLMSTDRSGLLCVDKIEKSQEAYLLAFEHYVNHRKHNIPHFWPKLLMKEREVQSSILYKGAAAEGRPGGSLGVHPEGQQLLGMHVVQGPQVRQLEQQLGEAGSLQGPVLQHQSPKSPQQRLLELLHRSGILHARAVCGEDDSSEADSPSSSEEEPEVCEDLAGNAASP
human Retinoid X Receptor beta (RXRb), RXRB (gene 6257), sequence (P28702 whole entry, looked up, the tested form may be a part): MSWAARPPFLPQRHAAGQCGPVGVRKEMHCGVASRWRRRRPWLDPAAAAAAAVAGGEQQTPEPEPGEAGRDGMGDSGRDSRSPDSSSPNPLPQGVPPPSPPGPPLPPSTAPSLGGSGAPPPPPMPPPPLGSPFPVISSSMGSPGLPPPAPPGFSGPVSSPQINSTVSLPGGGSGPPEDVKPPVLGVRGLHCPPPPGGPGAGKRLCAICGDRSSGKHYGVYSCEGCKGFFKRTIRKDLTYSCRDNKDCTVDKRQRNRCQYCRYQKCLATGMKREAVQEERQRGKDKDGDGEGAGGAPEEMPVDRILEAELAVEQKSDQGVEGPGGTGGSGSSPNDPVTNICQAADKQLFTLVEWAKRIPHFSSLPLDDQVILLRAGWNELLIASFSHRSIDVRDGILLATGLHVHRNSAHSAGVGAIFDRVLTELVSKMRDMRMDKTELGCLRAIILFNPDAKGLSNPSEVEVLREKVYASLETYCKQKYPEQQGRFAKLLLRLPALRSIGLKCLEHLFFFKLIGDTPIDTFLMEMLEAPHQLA
E-selectin (Homo sapiens), sequence (P16581 whole entry, looked up): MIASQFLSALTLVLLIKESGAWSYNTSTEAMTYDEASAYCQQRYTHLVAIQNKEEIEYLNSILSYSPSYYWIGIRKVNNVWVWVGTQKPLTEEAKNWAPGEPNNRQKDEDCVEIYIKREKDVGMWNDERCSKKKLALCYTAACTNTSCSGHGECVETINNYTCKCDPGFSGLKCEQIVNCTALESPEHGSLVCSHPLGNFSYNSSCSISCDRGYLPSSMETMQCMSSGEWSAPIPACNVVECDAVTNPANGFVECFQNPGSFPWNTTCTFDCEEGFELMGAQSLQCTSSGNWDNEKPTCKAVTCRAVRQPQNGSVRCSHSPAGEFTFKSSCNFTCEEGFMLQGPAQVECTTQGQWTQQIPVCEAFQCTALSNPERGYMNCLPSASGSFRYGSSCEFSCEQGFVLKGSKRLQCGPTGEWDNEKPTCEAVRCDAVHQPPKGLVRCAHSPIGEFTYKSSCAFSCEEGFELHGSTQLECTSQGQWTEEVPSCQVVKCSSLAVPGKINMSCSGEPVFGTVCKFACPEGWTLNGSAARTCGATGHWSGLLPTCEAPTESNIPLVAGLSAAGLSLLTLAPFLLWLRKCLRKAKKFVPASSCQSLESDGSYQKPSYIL
Retinoic acid receptor RXR-alpha (Homo sapiens), sequence (P19793 whole entry, looked up, the tested form may be a part): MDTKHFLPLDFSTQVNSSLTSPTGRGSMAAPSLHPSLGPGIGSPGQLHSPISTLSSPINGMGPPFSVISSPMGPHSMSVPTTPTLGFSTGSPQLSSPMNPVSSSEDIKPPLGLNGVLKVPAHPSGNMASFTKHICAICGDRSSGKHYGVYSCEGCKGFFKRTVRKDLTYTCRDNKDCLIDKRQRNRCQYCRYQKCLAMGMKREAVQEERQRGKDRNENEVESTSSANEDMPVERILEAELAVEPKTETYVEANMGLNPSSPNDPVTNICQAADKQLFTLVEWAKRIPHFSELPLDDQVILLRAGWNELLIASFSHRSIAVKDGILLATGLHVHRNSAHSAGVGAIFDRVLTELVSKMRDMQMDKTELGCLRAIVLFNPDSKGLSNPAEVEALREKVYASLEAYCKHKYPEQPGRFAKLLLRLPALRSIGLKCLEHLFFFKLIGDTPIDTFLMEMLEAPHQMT

With `Cc1cc(C)nc(NS(=O)(=O)c2ccc(N)cc2)n1` the outcome [1] was “inactive”, the outcome [2] was “inactive” and the outcome [3] was “inactive”.
In the case of `COC(=O)Nc1ccc(Cl)c(Cl)c1`, the outcome [1] is reported as “inactive”, the AC50 [2] is reported as 45.1 µM (active) and the outcome [3] is reported as “inactive”.
`CC(=O)c1c(C)c([N+](=O)[O-])c(C(C)(C)C)c([N+](=O)[O-])c1C` was tested, and the AC50 [1] was 6.93 µM (active), the AC50 [2] was 1 µM (active) and the outcome [4] was “inactive”. For the same compound, the outcome [5] was “inactive”, the outcome [6] was “inactive” and the outcome [7] was “inactive”. The outcome [8] was “inactive”.
In the case of `CCCCCC(=O)CC`, the outcome [1] is reported as “inactive” and the outcome [3] is reported as “inactive”.
For `C[C@H]1O[C@@H](O[C@H]2[C@@H](O)C[C@H](O[C@H]3[C@@H](O)C[C@H](O[C@H]4CC[C@@]5(C)[C@H](CC[C@@H]6[C@@H]5C[C@@H](O)[C@]5(C)[C@@H](C7=CC(=O)OC7)CC[C@]65O)C4)O[C@@H]3C)O[C@@H]2C)C[C@H](O)[C@@H]1O`, the outcome [1] was “inactive” and the outcome [3] was “inactive”.
For `Cc1ncc[nH]1`, the outcome [1] was “inactive” and the outcome [3] was “inactive”.
With `CCOC(=O)COC(=O)c1cc(Oc2ccc(C(F)(F)F)cc2Cl)ccc1[N+](=O)[O-]` the outcome [1] was “inactive” and the outcome [3] was “inactive”.
With `C#CC(C)(O)CC(C)C` (stereo not drawn) the outcome [1] was “inactive” and the outcome [3] was “inactive”.
In the case of `O=C(Nc1ccc2c(O)c(N=Nc3ccc(N=Nc4ccc(S(=O)(=O)O)cc4)cc3)c(S(=O)(=O)O)cc2c1)c1ccccc1`, the outcome [1] is reported as “inactive”, the outcome [2] is reported as “inactive” and the outcome [3] is reported as “inactive”. For the same compound, the outcome [4] was “inactive”, the outcome [5] was “inactive” and the outcome [6] was “inactive”. For the same compound, the outcome [7] was “inactive”, the AC50 [8] was 20 µM (active) and the outcome [8] was “inactive”.
For `OCC(O)c1ccccc1` (stereo not drawn), the outcome [1] was “inactive” and the outcome [3] was “inactive”.
With `CC(C)C[C@H](NC(=O)OCC1c2ccccc2-c2ccccc21)C(=O)O` the outcome [1] was “inactive”, the outcome [2] was “inactive” and the outcome [3] was “inactive”.
With `COc1cc(Cl)c(OC)cc1N` the outcome [1] was “inactive”, the outcome [2] was “inactive” and the outcome [4] was “inactive”. For the same compound, the outcome [5] was “inactive”, the outcome [6] was “inactive” and the outcome [7] was “inactive”. The outcome [8] was “inactive”.
In the case of `Cc1ccc(S(N)(=O)=O)cc1`, the outcome [1] is reported as “inactive” and the outcome [3] is reported as “inactive”.
`CC[N+](C)(CC)CC` was tested, and the outcome [1] was “inactive” and the outcome [3] was “inactive”.
For `CCc1ncc(C)[nH]1`, the outcome [1] was “inactive” and the outcome [3] was “inactive”.
In the case of `Nc1ccc(NCCO)c([N+](=O)[O-])c1`, the outcome [1] is reported as “inactive”, the AC50 [2] is reported as 18.1 µM (active) and the outcome [3] is reported as “inactive”.
In the case of `C[Si]1(C)O[Si](C)(C)O[Si](C)(C)O1`, the outcome [1] is reported as “inactive” and the outcome [3] is reported as “inactive”.
For `O=C1OC[C@H](Cc2cccc(O)c2)[C@H]1Cc1cccc(O)c1`, the outcome [1] was “inactive”, the outcome [2] was “inactive” and the outcome [4] was “inactive”. The outcome [5] was “inactive”, the outcome [6] was “inactive” and the outcome [7] was “inactive”. The outcome [8] was “inactive”.
With `CC(C)(C)CC(C)(C)c1ccc(OCCOCC[N+](C)(C)Cc2ccccc2)cc1` the outcome [1] was “inactive”, the outcome [3] was “inactive” and the AC50 [4] was 6.62 µM (active). The AC50 [5] was 7.26 µM (active), the AC50 [6] was 5 µM (active) and the AC50 [9] was 3.9 µM (active). The AC50 [7] was 5 µM (active) and the AC50 [8] was 5 µM (active).
`c1ccc(CCc2ccccc2)cc1` was tested, and the outcome [1] was “inactive”, the outcome [2] was “inactive” and the outcome [3] was “inactive”. For the same compound, the AC50 [4] was 28.7 µM (active), the AC50 [5] was 27 µM (active) and the AC50 [6] was 28.5 µM (active). The AC50 [7] was 15.3 µM (active) and the AC50 [8] was 25.8 µM (active).
`CS(=O)(=O)c1ccc(C2=C(c3ccccc3)C(=O)OC2)cc1` was tested, and the outcome [1] was “inactive”, the outcome [2] was “inactive” and the outcome [3] was “inactive”. The outcome [4] was “inactive”, the outcome [5] was “inactive” and the outcome [6] was “inactive”. For the same compound, the outcome [7] was “inactive” and the outcome [8] was “inactive”.
In the case of `CC(=O)CC(=O)Nc1ccccc1`, the outcome [1] is reported as “inactive” and the outcome [3] is reported as “inactive”.
In the case of `CC(C)(CO)[C@@H](O)C(=O)NCCC(=O)O`, the outcome [1] is reported as “inactive”, the outcome [2] is reported as “inactive” and the outcome [3] is reported as “inactive”.
`c1ccc2[nH]cnc2c1` was tested, and the outcome [1] was “inactive” and the outcome [3] was “inactive”.
In the case of `O=C(O)COCC(=O)O`, the outcome [2] is reported as “inactive” and the outcome [3] is reported as “inactive”.
For `CCCCCCCCCCCCS(=O)(=O)Cl`, the outcome [2] was “inactive”.
In the case of `CC(C)(N=C=O)c1cccc(C(C)(C)N=C=O)c1`, the outcome [1] is reported as “inactive”, the outcome [4] is reported as “inactive” and the outcome [5] is reported as “inactive”. The outcome [6] was “inactive”, the outcome [9] was “inactive” and the outcome [7] was “inactive”. For the same compound, the outcome [8] was “inactive”.
In the case of `NCCNc1cccc2ccccc12`, the outcome [2] is reported as “inactive” and the outcome [3] is reported as “inactive”.
In the case of `COc1cc([C@@H]2c3cc4c(cc3[C@@H](O[C@@H]3O[C@@H]5CO[C@@H](C)O[C@H]5[C@H](O)[C@H]3O)[C@H]3COC(=O)[C@H]23)OCO4)cc(OC)c1O`, the outcome [2] is reported as “inactive”.
In the case of `N[C@@H](Cc1cc(I)c(Oc2cc(I)c(O)c(I)c2)c(I)c1)C(=O)O`, the AC50 [2] is reported as 69 µM (active).
With `CCCCCCCC/C=C\CCCCCCCC(=O)OCC` the outcome [2] was “inactive”.
